The AC50 is the midpoint of the concentration-response curve, whichever way the signal moves.

For assay [1], the target named is human RAR-related Orphan Receptor gamma (RORg), RORC (gene 6097) (UniProt P51449). The assay is described as follows: ATG_RORg_TRANS: Attagene TRANS-FACTORIAL HepG2 Assay for human RAR-related Orphan Receptor gamma (RORg) (AID 2283011; active = hit-call score of the fitted dose curve at least 0.9, where 1 is the maximum). The gist of the method:
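First, HepG2 liver cells were transfected with GAL4-UAS-driven reporter constructs and the RORg-Gal4 fusion. Next, they were treated with chemical for 24 h. Finally, reporter mRNA was quantified by RT-PCR and capillary electrophoresis, with upward activity fitted against DMSO.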

Assay [2] deals with Retinoic acid receptor RXR-alpha (Homo sapiens) (UniProt P19793). Description: ATG_RXRa_TRANS: Attagene TRANS-FACTORIAL HepG2 Assay for human Retinoid X Receptor alpha (RXRa) (AID 2283012; active = hit-call score of the fitted dose curve at least 0.9, where 1 is the maximum). The gist of the method:
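HepG2 cells transiently transfected with multiplexed GAL4-UAS reporter units and chimeric NR-GAL4 fusions, dosed 24 h. Reporter mRNA measured by RT-PCR, FAM labelling, HpaI digestion and capillary electrophoresis; gain-of-signal fitted relative to DMSO baseline.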

The target in assay [3] is human Retinoid X Receptor beta (RXRb), RXRB (gene 6257) (UniProt P28702). The assay is described as follows: ATG_RXRb_TRANS: Attagene TRANS-FACTORIAL HepG2 Assay for human Retinoid X Receptor beta (RXRb) (AID 2283013; active = hit-call score of the fitted dose curve at least 0.9, where 1 is the maximum). Summed up:
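HepG2 cells transiently transfected with multiplexed reporter units driven by GAL4-UAS and exogenous chimeric NR-Gal4 proteins; treated 24 h. Reporter mRNA measured by RT-PCR, 6-FAM labelling and capillary electrophoresis; gain-of-signal fitted versus DMSO baseline.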

The target of assay [4] is human Thyroid Receptor alpha (THRa1), THRA (gene 7067) (UniProt P10827). The assay is described as follows: ATG_THRa1_TRANS: Attagene TRANS-FACTORIAL HepG2 Assay for human Thyroid Receptor alpha (THRa1) (AID 2283014; active = hit-call score of the fitted dose curve at least 0.9, where 1 is the maximum). Summed up:
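Reporter transcript induction, read by capillary electrophoresis of 6-FAM-labelled RT-PCR products, reflects activity of a transfected THRa1-Gal4 fusion in HepG2 liver cells. Cells were dosed for 24 h; activity was fitted in the positive direction against DMSO.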

Read-out in assay [5]: E-selectin (Homo sapiens) (UniProt P16581)
The assay is described as follows: BSK_3C_Eselectin: BioMAP Diversity Plus: 3C Assay for Eselectin Biomarker Activity (AID 2283015).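 As to outcome: cell surface E-selectin protein quantified by ELISA 24 h after dosing.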 To be noted: primary human endothelial cells (HUVEC); actives raise or lower the signal. The gist of the method: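 ELISA read-out of E-selectin on endothelial monolayers after 24 h chemical treatment. Human umbilical vein primary cells served as the system, with DMSO defining baseline activity for bidirectional fitting.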

Read-out in assay [6]: Interleukin-1 alpha (IL1a), IL1A (gene 3552)
The assay is described as follows: BSK_BE3C_IL1a: BioMAP Diversity Plus: BE3C Assay for Interleukin-1 alpha (IL1a) Biomarker Activity (AID 2283016). To be noted: primary human bronchial epithelial cells; actives raise or lower the signal. The gist of the method:
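Human primary bronchial epithelial cells (BE3C system) were dosed with compound and IL-1a measured by ELISA 24 h later. Activity was fitted bidirectionally against DMSO baseline; cytotoxicity was tracked in parallel cultures by SRB total-protein staining.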

Read-out in assay [7]: Monocyte Chemoattractant Protein-1 (MCP1), CCL2 (gene 6347)
Description: BSK_3C_MCP1: BioMAP Diversity Plus: 3C Assay for Monocyte Chemoattractant Protein-1 (MCP1) Biomarker Activity (AID 2283017). Conditions: primary human endothelial cells (HUVEC); actives raise or lower the signal. The gist of the method: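 ELISA read-out of MCP-1 from human umbilical vein endothelial cell cultures harvested 24 h post-dosing. Gain or loss of signal was fitted relative to DMSO.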

Read-out in assay [8]: Monocyte Chemoattractant Protein-1 (MCP1), CCL2 (gene 6347)
The assay is described as follows: BSK_4H_MCP1: BioMAP Diversity Plus: 4H Assay for Monocyte Chemoattractant Protein-1 (MCP1) Biomarker Activity (AID 2283018). To be noted: primary human endothelial cells (HUVEC); actives raise or lower the signal. The gist of the method: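 Human umbilical vein endothelial cells (4H system) dosed with chemical; MCP-1 measured by ELISA 24 h after dosing. Bidirectional curve fitting against DMSO negative control as baseline; parallel SRB total-protein staining tracks overt cytotoxicity.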

Read-out in assay [9]: Human Leukocyte Antigen - DR isotype (HLADR), HLA-DRA (gene 3122)
The assay is described as follows: BSK_3C_HLADR: BioMAP Diversity Plus: 3C Assay for Human Leukocyte Antigen - DR isotype (HLADR) Biomarker Activity (AID 2283019).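 As to outcome: ELISA of cell-surface HLA-DR on HUVEC 24 h after dosing.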 Conditions: primary human endothelial cells (HUVEC); actives raise or lower the signal. Summed up:
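ELISA readout of surface HLA-DR on human umbilical vein endothelium, taken 24 h after chemical treatment. Gain- and loss-of-signal were both fitted relative to DMSO.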

Read-out in assay [10]: Interleukin-8 (IL8), CXCL8 (gene 3576)
Description: BSK_3C_IL8: BioMAP Diversity Plus: 3C Assay for Interleukin-8 (IL8) Biomarker Activity (AID 2283020). Conditions: primary human endothelial cells (HUVEC); actives raise or lower the signal. The gist of the method:
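Primary human umbilical vein endothelial cells (3C system) were exposed to test chemical for 24 h, then IL-8 was quantified by ELISA. Responses were fitted bidirectionally against DMSO vehicle as baseline.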

Read-out in assay [11]: Monokine induced gamma interferon (MIG), CXCL9 (gene 4283)
The assay is described as follows: BSK_3C_MIG: BioMAP Diversity Plus: 3C Assay for Monokine induced gamma interferon (MIG) Biomarker Activity (AID 2283021).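 As to AC50: MIG protein level measured by immunoassay in the treated endothelial cultures.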 Conditions: primary human endothelial cells (HUVEC); actives raise or lower the signal. The gist of the method: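 Primary human umbilical vein endothelial cells in the 3C system were exposed to chemical for 24 h, after which MIG was quantified by ELISA. Activity was fitted bidirectionally against DMSO as negative control and baseline.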

In assay [12] the target is human Vitamin D Receptor (VDR), VDR (gene 7421) (UniProt P11473). Description: ATG_VDR_TRANS: Attagene TRANS-FACTORIAL HepG2 Assay for human Vitamin D Receptor (VDR) (AID 2283022; active = hit-call score of the fitted dose curve at least 0.9, where 1 is the maximum). The gist of the method:
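Steps: transfect HepG2 with GAL4-UAS-driven reporter constructs; dose compounds 24 h; isolate RNA, reverse-transcribe, PCR-amplify with 6-FAM-labelled primer extension and HpaI digestion; quantify fragments by capillary electrophoresis relative to DMSO.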

A short description of assay [13]: BSK_3C_SRB: Viability Assessment in the BioMAP Diversity Plus: 3C Assay (AID 2283023).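 Also: fitted both ways against DMSO so a hit may be signal rise or drop.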 Conditions: primary human endothelial cells (HUVEC). The gist of the method: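 Absorbance at 560 nm of sulforhodamine B-stained (0.1%) total protein served as a cytotoxicity readout in human umbilical vein endothelial cells, 24 h after chemical treatment. Signal was fitted bidirectionally relative to DMSO.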

Read-out in assay [14]: Matrix Metallopeptidase 1 (MMP1), MMP1 (gene 4312)
Description: BSK_BE3C_MMP1: BioMAP Diversity Plus: BE3C Assay for Matrix Metallopeptidase 1 (MMP1) Biomarker Activity (AID 2283024). Conditions: primary human bronchial epithelial cells; actives raise or lower the signal. The gist of the method:
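Primary human bronchial epithelial cells were dosed with test chemicals, and MMP1 levels were measured by ELISA 24 h later. Data were fitted bidirectionally against DMSO as the negative control and activity baseline.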

Read-out in assay [15]: Pselectin, SELP (gene 6403)
Description: BSK_4H_Pselectin: BioMAP Diversity Plus: 4H Assay for Pselectin Biomarker Activity (AID 2283026). Conditions: primary human endothelial cells (HUVEC); actives raise or lower the signal. Summed up:
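Primary human umbilical vein endothelial cells were exposed to test chemical for 24 h, then cell-surface P-selectin was quantified by ELISA. Activity was fitted bidirectionally against DMSO as negative control and baseline.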

Assay [16] can be described thus: BSK_4H_SRB: Viability Assessment in the BioMAP Diversity Plus: 4H Assay (AID 2283027).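 Also: cells exposed to compound for 24 h before staining.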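 As to AC50: curves fitted both ways versus DMSO so AC50 may be loss or gain.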 To be noted: primary human endothelial cells (HUVEC). Summed up:
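Human umbilical vein endothelial cells were dosed with chemical and, after 24 h, fixed with 10% TCA, stained with 0.1% sulforhodamine B, and read at 560 nm to give total protein as a cytotoxicity measure. Bidirectional fitting relative to DMSO control.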

Assay [17] can be described thus: BSK_BE3C_SRB: Viability Assessment in the BioMAP Diversity Plus: BE3C Assay (AID 2283028). Conditions: primary human bronchial epithelial cells. Summed up: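 Cells (human bronchial epithelial, primary) are treated with chemicals, and after 24 h the parallel cultures are fixed in 10% TCA. These are then stained with 0.1% SRB and read at 560 nm. Gain or loss of signal is fitted relative to DMSO.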

Read-out in assay [18]: Thrombomodulin, THBD (gene 7056)
The assay is described as follows: BSK_3C_Thrombomodulin: BioMAP Diversity Plus: 3C Assay for Thrombomodulin Biomarker Activity (AID 2283029). Conditions: primary human endothelial cells (HUVEC); actives raise or lower the signal. Summed up: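 Primary human umbilical vein endothelial cells (3C system) were exposed to chemical for 24 h, then thrombomodulin levels were measured by ELISA. Activity was fitted bidirectionally against the DMSO negative control as baseline.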

Read-out in assay [19]: Urokinase-type plasminogen activator receptor (uPAR), PLAUR (gene 5329)
Description: BSK_4H_uPAR: BioMAP Diversity Plus: 4H Assay for Urokinase-type plasminogen activator receptor (uPAR) Biomarker Activity (AID 2283030). To be noted: primary human endothelial cells (HUVEC); actives raise or lower the signal. The gist of the method: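 Cell-surface uPAR ELISA signal, measured 24 h after dosing human umbilical vein endothelial cells, was analyzed with bidirectional fitting relative to DMSO. Parallel SRB staining of total protein tracked overt cytotoxicity.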

Assay [20] in a line: BSK_3C_Vis: BioMAP Diversity Plus: 3C Assay for Morphology Visualization (AID 2283025).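 Also: fitted both ways so gain or loss versus DMSO counts.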 Conditions: primary human endothelial cells (HUVEC). The gist of the method:
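Human umbilical vein endothelial cells in the 3C system were imaged by light microscopy 24 h after chemical dosing to record cell morphology. Activity was fitted bidirectionally against DMSO as negative control and baseline; the endpoint serves as a background control.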

Values joined by “and” are separate entries in the source; they are usually repeats but may differ in a detail not shown here. Equal values may be shown once. Records with an inconclusive call do not appear. Where a structure was tested more than once in an assay, its records may differ in their call. Active and inactive are the calls of the source. The calls were made as follows, unless noted: active = hit-call score of the fitted dose curve at least 0.9, where 1 is the maximum; inactive = score below 0.9.

human Vitamin D Receptor (VDR), VDR (gene 7421), sequence (P11473 whole entry, looked up, the tested form may be a part): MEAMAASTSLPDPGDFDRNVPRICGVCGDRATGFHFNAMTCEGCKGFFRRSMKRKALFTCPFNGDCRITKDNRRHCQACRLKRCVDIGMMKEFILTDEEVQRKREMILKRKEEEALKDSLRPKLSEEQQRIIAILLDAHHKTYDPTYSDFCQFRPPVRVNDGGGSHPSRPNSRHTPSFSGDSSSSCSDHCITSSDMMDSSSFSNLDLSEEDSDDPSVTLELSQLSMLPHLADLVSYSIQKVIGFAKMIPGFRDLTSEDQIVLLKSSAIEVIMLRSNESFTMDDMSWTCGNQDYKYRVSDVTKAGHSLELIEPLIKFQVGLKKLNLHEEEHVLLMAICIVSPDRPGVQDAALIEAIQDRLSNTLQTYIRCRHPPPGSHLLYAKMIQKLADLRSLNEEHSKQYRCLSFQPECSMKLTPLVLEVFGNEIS
human RAR-related Orphan Receptor gamma (RORg), RORC (gene 6097), sequence (P51449 whole entry, looked up, the tested form may be a part): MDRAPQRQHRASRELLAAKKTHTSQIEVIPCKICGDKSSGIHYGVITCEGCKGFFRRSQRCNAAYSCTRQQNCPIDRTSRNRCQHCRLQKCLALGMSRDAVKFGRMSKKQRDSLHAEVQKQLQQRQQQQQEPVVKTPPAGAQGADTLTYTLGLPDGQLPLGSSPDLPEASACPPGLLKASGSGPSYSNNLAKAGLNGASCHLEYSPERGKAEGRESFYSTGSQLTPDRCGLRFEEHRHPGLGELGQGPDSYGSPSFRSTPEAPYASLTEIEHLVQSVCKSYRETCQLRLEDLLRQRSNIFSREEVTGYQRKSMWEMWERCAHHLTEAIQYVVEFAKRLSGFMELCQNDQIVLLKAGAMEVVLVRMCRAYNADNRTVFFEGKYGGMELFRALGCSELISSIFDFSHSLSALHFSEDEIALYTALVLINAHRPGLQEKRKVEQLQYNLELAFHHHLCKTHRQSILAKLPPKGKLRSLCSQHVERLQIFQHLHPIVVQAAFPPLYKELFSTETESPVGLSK
human Thyroid Receptor alpha (THRa1), THRA (gene 7067), sequence (P10827 whole entry, looked up, the tested form may be a part): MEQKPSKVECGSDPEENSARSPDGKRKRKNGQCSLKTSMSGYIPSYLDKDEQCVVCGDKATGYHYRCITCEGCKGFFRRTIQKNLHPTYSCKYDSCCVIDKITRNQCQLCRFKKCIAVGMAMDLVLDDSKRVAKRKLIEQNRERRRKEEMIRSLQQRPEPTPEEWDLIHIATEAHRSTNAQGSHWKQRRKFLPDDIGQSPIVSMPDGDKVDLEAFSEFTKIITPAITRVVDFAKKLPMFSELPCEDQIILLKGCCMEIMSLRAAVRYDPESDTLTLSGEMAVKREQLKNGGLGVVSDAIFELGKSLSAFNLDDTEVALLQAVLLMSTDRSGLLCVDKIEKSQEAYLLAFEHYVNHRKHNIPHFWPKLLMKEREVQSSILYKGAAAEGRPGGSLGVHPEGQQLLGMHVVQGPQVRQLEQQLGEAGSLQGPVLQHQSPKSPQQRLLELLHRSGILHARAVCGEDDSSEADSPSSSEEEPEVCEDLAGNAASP
human Retinoid X Receptor beta (RXRb), RXRB (gene 6257), sequence (P28702 whole entry, looked up, the tested form may be a part): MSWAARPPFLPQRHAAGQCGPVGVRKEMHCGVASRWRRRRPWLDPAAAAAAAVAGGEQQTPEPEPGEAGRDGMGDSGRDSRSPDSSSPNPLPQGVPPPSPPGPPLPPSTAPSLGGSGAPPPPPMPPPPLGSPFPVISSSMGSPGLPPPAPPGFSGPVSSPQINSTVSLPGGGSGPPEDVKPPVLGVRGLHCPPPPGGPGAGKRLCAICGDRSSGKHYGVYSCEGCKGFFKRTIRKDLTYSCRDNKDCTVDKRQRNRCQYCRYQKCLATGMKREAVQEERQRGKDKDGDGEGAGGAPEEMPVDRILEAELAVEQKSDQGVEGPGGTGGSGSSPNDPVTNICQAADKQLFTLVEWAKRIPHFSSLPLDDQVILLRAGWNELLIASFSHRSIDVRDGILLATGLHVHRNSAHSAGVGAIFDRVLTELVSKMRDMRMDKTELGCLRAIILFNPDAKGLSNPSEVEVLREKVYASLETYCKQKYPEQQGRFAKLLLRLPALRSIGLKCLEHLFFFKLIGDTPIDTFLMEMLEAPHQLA
E-selectin (Homo sapiens), sequence (P16581 whole entry, looked up): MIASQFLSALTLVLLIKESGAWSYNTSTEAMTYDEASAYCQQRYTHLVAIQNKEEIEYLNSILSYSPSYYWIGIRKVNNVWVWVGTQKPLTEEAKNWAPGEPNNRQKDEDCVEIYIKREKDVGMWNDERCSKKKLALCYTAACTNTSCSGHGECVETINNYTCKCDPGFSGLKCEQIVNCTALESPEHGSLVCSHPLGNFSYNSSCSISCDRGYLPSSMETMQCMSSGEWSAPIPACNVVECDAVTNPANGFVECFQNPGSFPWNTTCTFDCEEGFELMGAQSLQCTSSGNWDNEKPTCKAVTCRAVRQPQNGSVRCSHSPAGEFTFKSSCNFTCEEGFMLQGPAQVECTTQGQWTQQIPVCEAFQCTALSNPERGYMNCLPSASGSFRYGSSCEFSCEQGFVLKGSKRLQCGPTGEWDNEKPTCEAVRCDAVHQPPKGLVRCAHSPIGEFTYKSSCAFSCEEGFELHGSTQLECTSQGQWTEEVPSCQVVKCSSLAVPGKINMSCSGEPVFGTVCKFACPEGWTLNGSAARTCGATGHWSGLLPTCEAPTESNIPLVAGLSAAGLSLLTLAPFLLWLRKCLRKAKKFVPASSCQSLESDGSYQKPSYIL
Retinoic acid receptor RXR-alpha (Homo sapiens), sequence (P19793 whole entry, looked up, the tested form may be a part): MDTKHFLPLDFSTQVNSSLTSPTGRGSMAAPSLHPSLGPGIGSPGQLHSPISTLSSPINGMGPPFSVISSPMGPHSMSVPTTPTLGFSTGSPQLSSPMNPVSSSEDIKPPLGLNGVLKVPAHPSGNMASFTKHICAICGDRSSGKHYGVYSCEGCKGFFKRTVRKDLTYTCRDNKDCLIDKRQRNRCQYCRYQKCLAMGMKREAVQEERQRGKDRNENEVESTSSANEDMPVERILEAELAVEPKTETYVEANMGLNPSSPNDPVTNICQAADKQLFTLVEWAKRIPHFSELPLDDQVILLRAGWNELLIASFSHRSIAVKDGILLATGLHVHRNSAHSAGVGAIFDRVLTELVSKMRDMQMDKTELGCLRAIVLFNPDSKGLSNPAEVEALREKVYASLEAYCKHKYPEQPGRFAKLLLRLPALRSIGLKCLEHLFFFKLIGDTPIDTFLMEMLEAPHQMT

As to `OCC(F)(F)OC(F)(F)C(F)(F)OC(F)(F)C(F)(F)OC(F)(F)F`, the compound was classed as inactive in [1], in assay [2], in assay [3], in assay [4], in [6] and in assay [8]. Moreover, the compound was called inactive in assay [12], in [14], in [17] and in assay [18]. For the same compound, the AC50 is 32.2 µM (active) in assay [3]; 46.3 µM (active) and 55.2 µM (active) in assay [5]; 45.4 µM (active) and 14.5 µM (active) in [7]; 45.4 µM (active) in assay [8]; 31.5 µM (active) and 49.7 µM (active) in [9]; 40.7 µM (active) and 42.9 µM (active) in assay [10]. The AC50 is 38.9 µM (active) and 48.5 µM (active) in [11]; 25.7 µM (active) and 49.8 µM (active) in [13]; 52.2 µM (active) and 44.9 µM (active) in assay [15]; 47.5 µM (active) and 18.3 µM (active) in [16]; 50.3 µM (active) and 44.6 µM (active) in assay [19].
As to `CCOC(=O)c1ccccc1C(=O)OCC`, the outcome in [1], in assay [3], in assay [6], in [7], in assay [8] and in [9] was inactive. Moreover, the result in assay [10], in assay [11], in assay [12], in assay [13], in [14] and in assay [15] was inactive. Also, the outcome in assay [16], in assay [17], in [18] and in [19] was inactive.
For the compound `N#C/C=C/c1ccccc1`, the outcome in assay [1], in assay [3] and in assay [4] was inactive.
`Cc1cccc(N)c1`: the outcome in assay [1], in assay [4], in assay [6], in assay [7], in [8] and in assay [9] was inactive. The outcome in [10], in assay [11], in assay [12], in assay [13], in assay [14] and in [20] was inactive. The outcome in assay [15], in assay [16], in [17] and in [18] was inactive.
Consider `c1cc2c3c(cccc3c1)CC2`, for which the result in assay [1], in assay [3], in assay [4], in assay [5], in assay [6] and in assay [7] was inactive. For the same compound, the result in assay [8], in [9], in [10], in assay [11], in assay [13] and in assay [14] was inactive. Besides, the result in assay [15], in assay [16], in [17], in assay [18] and in [19] was inactive.

Source of the values: PubChem BioAssay (EPA / NIEHS).
